From PubChem BioAssay (NCI)
The panel holds about 79,000 compounds, 15% with a hit somewhere; the sample as a whole holds those more often. Cut-off read from the data, not from the text of the source: active = growth inhibition above about 70%; inactive = the rest.

Assays:
[1] = NCI Yeast Anticancer Drug Screen. Data for the rad50 strain (AID 155);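 note: 0% = growth of vehicle-only cultures of the same strain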; settings: S. cerevisiae rad50 strain growth inhibition; at 50.0 µM; stronger effect = higher value
Procedure, shortened: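 Inhibition values express reduced yeast growth in compound-treated cultures relative to vehicle-treated controls.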

[2] = NCI Yeast Anticancer Drug Screen. Data for the sgs1 mgt1 strain (AID 161);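 note: 0% = growth of cultures given vehicle only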; settings: S. cerevisiae sgs1 mgt1 strain, at 50.0 µM, stronger effect = higher value
Procedure, shortened: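 Inhibition of yeast growth, normalised to vehicle-treated controls, is reported for a strain bearing genetic alterations in DNA damage repair.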

[3] = NCI Yeast Anticancer Drug Screen. Data for the cln2 rad14 strain (AID 165);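 note: 0% = growth equal to vehicle treated cultures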; settings: S. cerevisiae cln2 rad14 strain, at 50.0 µM, stronger effect = higher value
Procedure, shortened: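 Test compounds were added to cln2 rad14 yeast cultures; inhibition of growth was then determined by comparison with vehicle treatment.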

[4] = NCI Yeast Anticancer Drug Screen. Data for the bub3 strain (AID 167); settings: S. cerevisiae bub3 mutant strain, at 50.0 µM, stronger effect = higher value
Procedure, shortened: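 Steps: expose the mutant yeast strain to compound; grow alongside vehicle-treated cultures; measure growth; express inhibition against the vehicle cultures.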

[5] = NCI Yeast Anticancer Drug Screen. Data for the mlh1 rad18 strain (AID 175); settings: S. cerevisiae mlh1 rad18 strain growth inhibition; at 50.0 µM; stronger effect = higher value
Procedure, shortened: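 Inhibition values reflect reduced growth of mutant yeast versus vehicle-treated controls following compound exposure; the mutations affect DNA damage repair.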

Measured: growth inhibition

CCCCCCCCOC(=O)CO
inactive: [1] 23.8% | [2] 17.8% | [3] 5.35% | [4] 3.1% | [5] 12.3%

CN(Cc1ccccc1)C(=O)c1ccc(C(=O)N(C)Cc2ccccc2)cc1
inactive: [1] 1.75% | [2] 19.4% | [3] -3.95% | [4] 35.1% | [5] 40.2%

Cc1c(C)c(C)c(CN2CCC(C)CC2)c(C)c1C
inactive: [1] -2.55% | [2] -14.9% | [3] -17.6% | [4] 3.45% | [5] -9.1%

CC(C#N)c1cn(S(=O)(=O)c2ccccc2)c2ccccc12 (stereo not given)
inactive: [1] 30.6% | [2] -5.4% | [3] 9.75% | [4] 52.7% | [5] 37%

CCOC(=O)Nc1nc2ccccc2n1CN1CCOCC1
inactive: [1] -32.1% | [2] -18.9% | [3] -14.9% | [4] -5.35% | [5] -7.8%

CCC(=O)OC1CCCCC1C1CCCCC1 (stereo not given)
inactive: [1] 1.55% | [2] 8% | [3] -37.6% | [4] -3.45% | [5] -3.9%

[N-]=[N+]=NC1CC(n2ccc(N)nc2=O)OC1CO (stereo not given)
inactive: [1] -3.9% | [2] 0.8% | [3] -6.65% | [4] -8.95% | [5] 8.8%

CC(=O)SCC(C)CCl (stereo not given)
inactive: [1] -12.4% | [2] -30.9% | [3] -3.15% | [4] -17.7% | [5] -25.4%

CC(CC(=O)Nc1ccccc1)C(=O)O (stereo not given)
inactive: [1] 7.85% | [2] -10.8% | [3] -26.4% | [4] 5.55% | [5] 2.55%

Clc1ccccc1C(Nc1nc2ccccc2s1)Nc1nc2ccccc2s1
inactive: [1] 13.3% | [2] -10.9% | [3] 4.65% | [4] -2% | [5] 17.4%

Oc1ccccc1CN1CCOCC1 (tested in a mixture with another compound)
inactive: [1] -2.7% | [2] 6.95% | [3] -46.2% | [4] 0.2% | [5] -6.25%

O=C(Nc1nc2ccccc2n1Cc1ccc(Cl)cc1)NC12CC3CC(CC(C3)C1)C2
inactive: [1] 15.8% | [2] 7.2% | [3] -30.6% | [4] 27.5% | [5] -18.6%

CCOc1ccc(-c2oc(/C=N/NS(=O)(=O)c3ccc(C)cc3)c([N+](=O)[O-])c2-c2ccc(OCC)cc2)cc1
inactive: [1] 59.7% | [2] 64% | [3] 62.2% | [4] 44.6% | [5] 58.5%

Cc1c(/C=C\C(=O)c2ccccc2)c2ccccc2n1C
inactive: [1] 12.7% | [2] 2.2% | [3] -21.6% | [4] -15.2% | [5] 1.15%

CN(C)c1ccc(N=Nc2cc3c4ccccc4ccc3c3ccccc23)cc1
inactive: [1] 15.1% | [2] 23.1% | [3] 1.6% | [4] 9.45% | [5] 23.3%

C/C(CCn1[nH]c(=O)ccc1=O)=N\N=C(N)N
inactive: [1] -13.2% | [2] -0.65% | [3] -4.85% | [4] -1.4% | [5] 1.7%

CCCOC(=O)c1cc(O)ccc1O
inactive: [1] 1.15% | [2] 14.9% | [3] -17.6% | [4] -2.55% | [5] -1.7%

CC(C)NC(=O)OCc1c(COC(=O)NC(C)C)c(S(C)(=O)=O)n2c1CCC2
inactive: [1] 3.65% | [2] -15.3% | [3] 7.9% | [4] -1.3% | [5] 6.8%

COc1ccc2c(c1OC)C1=NCCc3cc4c(cc3C1(OC)C2=O)OCO4 (stereo not given)
inactive: [1] -7.15% | [2] 7.05% | [3] 16.8% | [4] 13.7% | [5] -1.2%
